# Laboratory results: PubChem BioAssay (Tox21)
# Records with an inconclusive call do not appear. A call without a number means that no potency is given here. Unmarked numbers belong to inactive results. Active and inactive are the calls of the source. Unless noted, the call rests on the fitted dose curve; in most records, active means well fitted curve in the direction sought with a large enough effect in the repeat runs; inconclusive means weak or mixed curves; inactive means no such curve, though single readings can be large; an effect the other way counts as inactive or inconclusive.
# What was measured:
# [1] = target: Luciferin 4-monooxygenase (Photinus pyralis) (UniProt P08659); assay: qHTS assay to identify small molecule inhibitors of firefly luciferase (AID 1224835); further: nearly all actives have a fitted effect of over 25% in size; further: potency means the concentration at half of the fitted maximal effect; on activity change, negative = inhibition: series mostly up to about 120 µM
# In short: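 Biochemical qHTS: compounds run as interplate titrations against purified firefly enzyme, with D-luciferin and ATP each at its KM concentration. Light output recorded by CCD imaging.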
# [2] = qHTS assay to identify small molecule agonists of the constitutive androstane receptor (CAR) signaling pathway - cell viability counter screen (AID 1224836); further: nearly all actives have a fitted effect of over 45% in size; further: potency means the concentration at half of the fitted maximal effect; on viability change, negative = cytotoxic: series mostly up to about 92 µM
# In short: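 HepG2 cells stably carrying hCAR and a CYP2B6-2.2kb reporter were plated 4 h, then given compounds at 15 concentrations plus PK11195 (final 0.75 uM). After 23 h at 37 C, viability was read by CellTiter-Fluor fluorescence.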
# [3] = qHTS assay to identify small molecule antagonists of the constitutive androstane receptor (CAR) signaling pathway - cell viability counter screen (AID 1224837); further: nearly all actives have a fitted effect of over 45% in size; further: potency means the concentration at half of the fitted maximal effect; on activity change, negative = cytotoxicity: series mostly up to about 92 µM
# In short: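 In quantitative HTS format, compounds at 15 concentrations were applied to HepG2 cells double-transfected with hCAR and CYP2B6-2.2kb under 50 nM CITCO stimulation; live-cell protease activity was read after 23 hr via CellTiter-Fluor.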
# [4] = target: Nuclear receptor subfamily 1 group I member 3 (Homo sapiens) (UniProt Q14994); assay: qHTS assay to identify small molecule antagonists of the constitutive androstane receptor (CAR) signaling pathway (AID 1224838); further: nearly all actives have a fitted effect of over 40% in size; further: potency means the concentration at half of the fitted maximal effect
# In short: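 CITCO-stimulated (50 nM final) HepG2 cells stably transfected with hCAR and CYP2B6-2.2kb luciferase were exposed to compounds at 15 concentrations for 24 h at 37 C/5% CO2. A luciferase reagent was added and luminescence recorded after 30 min.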
# [5] = target: Nuclear receptor subfamily 1 group I member 3 (Homo sapiens) (UniProt Q14994); assay: qHTS assay to identify small molecule agonists of the constitutive androstane receptor (CAR) signaling pathway (AID 1224839); further: nearly all actives have a fitted effect of over 15% in size; further: potency means the concentration at half of the fitted maximal effect;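 on activation: HepG2 cells stably carrying human CAR and a CYP2B6 luciferase reporter; series mostly up to about 92 µM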
# In short: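 HepG2 cells stably expressing hCAR and a CYP2B6-2.2kb luciferase reporter were treated with compounds at 15 concentrations plus 0.75 uM PK11195 (final) for 24 h at 37 C; luminescence was read after ONE-Glo addition.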
# [6] = qHTS assay to identify small molecule antagonists of the estrogen related receptor signaling pathway with the pleiotropic PPARgamma coactivator (PGC) from Tox21 10K library - cell viability counter screen (AID 1224840; active means well fitted cell-killing curve with a large enough effect in the repeat runs, not every such curve was filed as active; further: nearly all actives have a fitted effect of over 40% in size)
# In short: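 Viability counter screen, PGC/ERR cells: 17.5 h compound exposure at 37 C, CellTiter-Fluor fluorescence endpoint.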
# [7] = target: Thyrotropin receptor (Homo sapiens) (UniProt P16473); assay: qHTS assay to identify small molecule agonists of the thyroid stimulating hormone receptor (TSHR) signaling pathway (AID 1224843; calls by dose curve; further: nearly all actives have a fitted effect of over 45% in size)
# In short: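 HEK293/TSHR, 800 cells/well; cpd 30 min RT; add cAMP-d2 + anti-cAMP-cryptate, 1 h RT; fluorescence read on plate reader. 15-pt titration, n=3.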
# [8] = qHTS assay to identify small molecule agonists of the estrogen related receptor signaling pathway with the pleiotropic PPARgamma coactivator (PGC) from Tox21 10K library (AID 1224842); further: nearly all actives have a fitted effect of over 15% in size; further: potency means the concentration at half of the fitted maximal effect
# In short: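 PGC/ERR reporter cell line, 2,000 cells per well, incubated 6 h at 37 C before 23 nL compound in DMSO was added. After 18 h at 37 C, One-Glo luminescence read following 30 min at room temperature.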
# [9] = qHTS assay to identify small molecule antagonists of the estrogen related receptor (ERR) signaling pathway from Tox21 library - cell viability counter screen (AID 1224834); further: nearly all actives have a fitted effect of over 30% in size
# In short: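 In this quantitative HTS format, ERR cells receive compounds in DMSO and are incubated for 17.5 h at 37 C. Live-cell protease activity is then detected with CellTiter-Fluor.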
# [10] = qHTS assay to identify small molecule antagonists of the estrogen related receptor signaling pathway with the pleiotropic PPARgamma coactivator (PGC) from Tox21 10K library (AID 1224841; call rule not given here; further: actives are mostly falling curves and most rising ones were filed inactive; nearly all actives have a fitted effect of over 50% in size; further: potency means the concentration at half of the fitted maximal effect; on activity, negative = inhibition: series mostly up to about 92 µM)
# In short: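 In the PGC/ERR line, DMSO solutions of test chemicals are pin-delivered to 2,000 cells/well six hours after dispensing. Following eighteen hours' incubation, One-Glo reagent is added and luminescence recorded.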
# Chain of Thyrotropin receptor (Homo sapiens) (P16473 whole entry, looked up): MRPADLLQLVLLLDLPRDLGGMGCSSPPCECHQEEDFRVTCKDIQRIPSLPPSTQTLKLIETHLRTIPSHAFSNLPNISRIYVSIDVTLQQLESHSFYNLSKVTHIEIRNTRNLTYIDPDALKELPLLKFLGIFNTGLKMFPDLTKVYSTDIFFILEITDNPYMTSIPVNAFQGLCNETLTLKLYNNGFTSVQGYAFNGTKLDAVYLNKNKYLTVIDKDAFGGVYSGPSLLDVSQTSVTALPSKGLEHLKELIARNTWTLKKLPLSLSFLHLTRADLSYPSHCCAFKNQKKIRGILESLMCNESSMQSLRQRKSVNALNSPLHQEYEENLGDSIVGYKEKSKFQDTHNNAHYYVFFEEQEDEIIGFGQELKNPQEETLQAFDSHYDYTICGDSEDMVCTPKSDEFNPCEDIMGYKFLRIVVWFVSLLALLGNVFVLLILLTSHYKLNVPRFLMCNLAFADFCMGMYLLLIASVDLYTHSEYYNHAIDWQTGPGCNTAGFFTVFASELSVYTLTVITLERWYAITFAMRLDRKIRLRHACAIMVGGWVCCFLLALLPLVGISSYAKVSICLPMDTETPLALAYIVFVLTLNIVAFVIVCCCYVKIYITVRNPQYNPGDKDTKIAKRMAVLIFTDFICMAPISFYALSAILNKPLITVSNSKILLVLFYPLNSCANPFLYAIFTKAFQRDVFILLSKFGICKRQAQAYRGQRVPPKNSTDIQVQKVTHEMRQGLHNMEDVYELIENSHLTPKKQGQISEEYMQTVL
# Chain of Nuclear receptor subfamily 1 group I member 3 (Homo sapiens) (Q14994 whole entry, looked up): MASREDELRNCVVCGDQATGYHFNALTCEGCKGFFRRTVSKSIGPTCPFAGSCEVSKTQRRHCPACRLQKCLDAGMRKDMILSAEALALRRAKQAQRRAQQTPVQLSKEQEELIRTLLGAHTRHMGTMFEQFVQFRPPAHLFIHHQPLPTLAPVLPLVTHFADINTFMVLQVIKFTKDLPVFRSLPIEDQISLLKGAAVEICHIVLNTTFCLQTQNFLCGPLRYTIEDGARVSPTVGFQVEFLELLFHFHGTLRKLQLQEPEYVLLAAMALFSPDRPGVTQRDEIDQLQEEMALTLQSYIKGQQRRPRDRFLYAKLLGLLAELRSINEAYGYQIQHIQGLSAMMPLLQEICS
# Chain of Luciferin 4-monooxygenase (Photinus pyralis) (P08659 whole entry, looked up): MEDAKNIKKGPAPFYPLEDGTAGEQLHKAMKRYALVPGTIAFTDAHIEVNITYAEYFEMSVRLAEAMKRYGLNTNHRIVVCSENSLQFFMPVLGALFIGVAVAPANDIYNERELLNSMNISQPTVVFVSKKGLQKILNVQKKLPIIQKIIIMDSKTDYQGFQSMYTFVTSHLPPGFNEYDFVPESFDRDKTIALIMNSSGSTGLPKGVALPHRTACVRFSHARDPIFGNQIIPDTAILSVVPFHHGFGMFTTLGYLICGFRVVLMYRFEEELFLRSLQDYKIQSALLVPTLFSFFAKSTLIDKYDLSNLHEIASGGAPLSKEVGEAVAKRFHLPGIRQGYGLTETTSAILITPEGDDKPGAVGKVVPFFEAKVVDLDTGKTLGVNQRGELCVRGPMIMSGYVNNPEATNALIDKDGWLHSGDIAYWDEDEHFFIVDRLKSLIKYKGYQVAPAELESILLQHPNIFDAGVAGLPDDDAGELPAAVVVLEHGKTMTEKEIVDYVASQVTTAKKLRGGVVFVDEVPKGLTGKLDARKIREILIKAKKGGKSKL
compound,measurement,setting,value
CN1CCC[C@@H]1Cc1c[nH]c2ccc(CCS(=O)(=O)c3ccccc3)cc12,Potency,[1],inactive
same,Potency,[2],inactive
same,Potency,[3],inactive
same,Potency,[4],inactive
same,Potency,[5],inactive
same,Potency,[6],inactive
same,Potency,[7],inactive
Cc1cn([C@@H]2O[C@H](CO)[C@@H](O)[C@@H]2F)c(=O)[nH]c1=O,Potency,[1],inactive
same,Potency,[2],inactive
same,Potency,[3],inactive
same,Potency,[4],inactive
same,Potency,[5],inactive
same,Potency,[6],inactive
same,Potency,[7],inactive
CC1=CC(=O)CC(C)(C)C1=O,Potency,[1],inactive
same,Potency,[2],inactive
same,Potency,[3],inactive
same,Potency,[4],inactive
same,Potency,[5],inactive
same,Potency,[7],inactive
O=C(O[C@@H](C(=O)O)[C@@H](OC(=O)c1ccccc1)C(=O)O)c1ccccc1,Potency,[1],inactive
same,Potency,[2],inactive
same,Potency,[3],inactive
same,Potency,[4],inactive
same,Potency,[5],inactive
same,Potency,[6],inactive
same,Potency,[8],inactive
OCc1c2ccccc2cc2ccccc12,Potency,[9],inactive
same,Potency,[4],inactive
same,Potency,[6],inactive
same,Potency,[10],68.8 µM (active)
same,Potency,[8],inactive
Cc1nc(-c2ccccn2)ncc1C(=O)Nn1cc(C)c2cc(F)ccc21,Potency,[9],inactive
same,Potency,[3],24.3 µM (active)
same,Potency,[4],13.7 µM (active)
same,Potency,[5],inactive
same,Potency,[10],38.6 µM (active)
same,Potency,[8],inactive
CC(=O)O[C@H]1CC[C@@]2(C)C(=CC[C@@H]3[C@@H]2CC[C@]2(C)C(C(C)=O)=CC[C@@H]32)C1,Potency,[9],inactive
same,Potency,[4],inactive
same,Potency,[5],inactive
same,Potency,[6],inactive
same,Potency,[7],inactive
C=CCc1cc(OC)c(O)c(C(=O)NCCO)c1,Potency,[1],inactive
same,Potency,[2],inactive
same,Potency,[4],inactive
same,Potency,[5],inactive
same,Potency,[6],inactive
COc1nc(C)nc(NC(=O)NS(=O)(=O)c2ccccc2OCCCl)n1,Potency,[9],inactive
same,Potency,[2],inactive
same,Potency,[4],inactive
same,Potency,[5],inactive
same,Potency,[6],inactive
same,Potency,[10],inactive
same,Potency,[8],inactive
O=C1Nc2ccc([N+](=O)[O-])cc2C1=O,Potency,[1],inactive
same,Potency,[2],inactive
same,Potency,[3],inactive
same,Potency,[4],inactive
same,Potency,[5],inactive
same,Potency,[6],inactive
FC(F)(F)c1ccccc1,Potency,[1],inactive
same,Potency,[2],inactive
same,Potency,[3],inactive
same,Potency,[4],inactive
same,Potency,[5],inactive
same,Potency,[6],inactive
same,Potency,[10],inactive
same,Potency,[8],inactive
same,Potency,[7],inactive
CCCCCCOc1ccc(N)cc1,Potency,[1],31.7 µM (active)
same,Potency,[2],inactive
same,Potency,[3],inactive
same,Potency,[4],inactive
same,Potency,[5],27.3 µM (active)
same,Potency,[6],inactive
same,Potency,[10],inactive
same,Potency,[8],12.2 µM (active)
C[C@@H]1CN(c2c(F)c(N)c3c(=O)c(C(=O)O)cn(C4CC4)c3c2F)C[C@H](C)N1,"activity change, negative = inhibition",[1],0.766% [at 23.6 µM]
same,"viability change, negative = cytotoxic",[2],-2.59% [at 19 µM]
same,"activity change, negative = cytotoxicity",[3],0.653% [at 19 µM]
same,"viability change, negative = cytotoxic",[6],-4.64% [at 19 µM]
same,activation,[7],4.51% [at 19 µM]
O=C(O)c1ccccc1Nc1cc(Cl)ccc1C(=O)O,"activity change, negative = inhibition",[1],-7.25% [at 23.6 µM]
same,"viability change, negative = cytotoxic",[2],-10% [at 19 µM]
same,"activity change, negative = cytotoxicity",[3],-10.7% [at 19 µM]
same,"activity, negative = inhibition",[4],-20% [at 19 µM]
same,"activity, negative = inhibition",[10],1.12% [at 19 µM]
same,activation,[8],0.171% [at 19 µM]
same,activation,[7],-5.91% [at 19 µM]
CC(C)S,Potency,[1],inactive
same,Potency,[2],inactive
same,Potency,[3],inactive
same,Potency,[6],inactive
same,Potency,[10],inactive
same,Potency,[8],inactive
same,Potency,[7],inactive
CO[C@@]1(NC(=O)CSCC#N)C(=O)N2C(C(=O)O)=C(CSc3nnnn3C)CS[C@@H]21,Potency,[9],inactive
same,Potency,[4],inactive
same,Potency,[5],inactive
same,Potency,[6],inactive
Cc1cc2c(s1)Nc1ccccc1N=C2N1CCN(C)CC1,Potency,[1],inactive
same,Potency,[2],8.41 µM (active)
same,Potency,[3],3.35 µM (active)
same,Potency,[4],inactive
same,Potency,[6],inactive
same,Potency,[10],inactive
same,Potency,[8],inactive
O=C1CCN(c2ccccc2)N1,Potency,[1],inactive
same,Potency,[2],inactive
same,Potency,[3],inactive
same,Potency,[4],inactive
same,Potency,[5],inactive
same,Potency,[6],inactive
same,Potency,[10],inactive
same,Potency,[8],inactive
Oc1ccccc1C=NCc1ccccc1,Potency,[1],34.7 µM (active)
same,Potency,[2],inactive
same,Potency,[3],inactive
same,Potency,[4],inactive
same,Potency,[5],inactive
same,Potency,[6],inactive
O=C1CCCc2ccccc21,Potency,[2],inactive
same,Potency,[3],inactive
same,Potency,[4],inactive
same,Potency,[5],inactive
same,Potency,[6],inactive
same,Potency,[10],inactive
same,Potency,[8],inactive
CCCCc1ccc2nc(NC(=O)OC)[nH]c2c1,Potency,[2],inactive
same,Potency,[3],inactive
same,Potency,[4],inactive
same,Potency,[5],5.96 µM (active)
same,Potency,[6],inactive
same,Potency,[10],inactive
same,Potency,[8],3.76 µM (active)
CCNCCO,Potency,[7],inactive
CC(C)C1=CC2=CC[C@@H]3[C@](C)(CCC[C@@]3(C)C(=O)O)[C@H]2CC1,Potency,[2],inactive
same,Potency,[3],inactive
same,Potency,[4],inactive
same,Potency,[5],inactive
same,Potency,[6],inactive
same,Potency,[8],inactive
CCOc1ccc(NC(N)=O)cc1,Potency,[2],inactive
same,Potency,[4],inactive
same,Potency,[5],inactive
same,Potency,[6],inactive
same,Potency,[10],inactive
same,Potency,[8],inactive
same,Potency,[7],inactive
Cc1ccc([N+](=O)[O-])c(N)c1,Potency,[2],inactive
same,Potency,[3],inactive
same,Potency,[4],inactive
same,Potency,[5],inactive
same,Potency,[6],inactive
same,Potency,[10],inactive
same,Potency,[8],inactive
same,Potency,[7],inactive
CS(=O)(=O)c1ccc([C@@H](O)[C@@H](CF)NC(=O)C(Cl)Cl)cc1,Potency,[2],inactive
same,Potency,[3],inactive
same,Potency,[5],inactive
same,Potency,[6],inactive
same,Potency,[7],inactive
